# PubChem BioAssay (EPA / NIEHS)
# Several values for one entry are separate records, joined by “and”; a condition that tells them apart may be missing. Identical values can stand only once. Inconclusive results are not listed. Activity calls are given as the source filed them. How the source made its calls: active means hit-call score of the fitted dose curve at least 0.9, where 1 is the maximum; inconclusive means response in the unintended direction; inactive means score below 0.9.
# Molecular target: human Peripheral-type Benzodiazepine Receptor (PBR), TSPO (gene 706) (UniProt P30536)
# Sequence (P30536 whole entry, looked up): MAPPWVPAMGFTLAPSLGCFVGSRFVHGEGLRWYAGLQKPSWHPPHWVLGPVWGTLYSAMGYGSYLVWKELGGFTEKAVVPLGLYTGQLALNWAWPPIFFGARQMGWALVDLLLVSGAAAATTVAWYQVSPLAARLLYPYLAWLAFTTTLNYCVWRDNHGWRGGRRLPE
# Experiment: NVS_MP_hPBR: NovaScreen (NVS) Membrane Protein Assay for human Peripheral-type Benzodiazepine Receptor (PBR) (AID 2283331);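 further: hits reduce radioligand binding relative to DMSO baseline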
# Method in brief: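 Radioligand displacement on human colonic cell membranes, 1 h incubation; bound radioactivity by filtration and scintillation counting. Primary screen in duplicate at 25 uM single concentration, actives followed up in concentration series; loss of binding versus DMSO.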
row,Structure (SMILES),AC50
1,COP(=S)(OC)Oc1ccc(Sc2ccc(OP(=S)(OC)OC)cc2)cc1,1.16 µM (active) and 16.9 µM (active)
2,CCOP(=S)(OCC)SCCS(=O)(=O)CC,30.7 µM (active)
3,Nc1ccc(-c2ccc(N)c(Cl)c2)cc1Cl,9.91 µM (active)
4,CC(C)(c1ccc(OCC2CO2)cc1)c1ccc(OCC2CO2)cc1 (stereo not given),7.73 µM (active)
5,Oc1ccc(-c2ccccc2)cc1,43.8 µM (active) and 13.8 µM (active)

# Molecular target: human Androgen Receptor (AR), AR (gene 367) (UniProt P10275)
# Sequence (P10275 whole entry, looked up): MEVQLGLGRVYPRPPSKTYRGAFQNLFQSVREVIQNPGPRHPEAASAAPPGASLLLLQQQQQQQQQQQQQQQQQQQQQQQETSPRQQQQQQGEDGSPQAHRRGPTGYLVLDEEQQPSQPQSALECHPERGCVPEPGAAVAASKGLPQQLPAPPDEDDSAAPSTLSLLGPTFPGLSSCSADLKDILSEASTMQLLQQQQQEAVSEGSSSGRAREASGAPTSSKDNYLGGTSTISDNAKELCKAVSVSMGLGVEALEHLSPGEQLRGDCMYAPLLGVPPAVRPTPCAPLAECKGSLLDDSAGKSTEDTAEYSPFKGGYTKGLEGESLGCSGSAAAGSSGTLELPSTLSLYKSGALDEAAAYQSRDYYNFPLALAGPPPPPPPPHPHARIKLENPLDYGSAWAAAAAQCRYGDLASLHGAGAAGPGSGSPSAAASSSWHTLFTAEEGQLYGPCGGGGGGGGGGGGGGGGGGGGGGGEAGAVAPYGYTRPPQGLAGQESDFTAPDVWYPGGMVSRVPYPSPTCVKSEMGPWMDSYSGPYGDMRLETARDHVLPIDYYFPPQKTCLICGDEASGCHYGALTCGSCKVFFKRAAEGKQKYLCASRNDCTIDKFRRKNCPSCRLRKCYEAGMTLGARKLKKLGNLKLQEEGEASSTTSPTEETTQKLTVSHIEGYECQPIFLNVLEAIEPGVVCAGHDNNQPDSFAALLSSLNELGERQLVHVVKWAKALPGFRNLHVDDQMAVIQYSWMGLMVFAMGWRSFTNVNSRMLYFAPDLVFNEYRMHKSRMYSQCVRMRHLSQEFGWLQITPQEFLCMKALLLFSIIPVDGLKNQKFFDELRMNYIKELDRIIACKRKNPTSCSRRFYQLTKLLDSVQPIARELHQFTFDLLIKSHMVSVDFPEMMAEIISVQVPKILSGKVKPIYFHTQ
# Experiment: NVS_NR_hAR: NovaScreen (NVS) Nuclear Receptor Binding Assay for human Androgen Receptor (AR) (AID 2283332)
# Method in brief: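 LnCAP cell-free extract; radioligand displacement read by scintillation counting after 20 h. Primary screen single concentration 25 uM in duplicate, actives then run as concentration series; loss-of-signal fitted relative to DMSO baseline.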
Structure (SMILES),outcome,AC50
N#CCCO,inactive,
CC12CC1(C)C(=O)N(c1cc(Cl)cc(Cl)c1)C2=O (stereo not given),,17.1 nM (active) and 355 nM (active)
Cl/C=C\C[N+]12CN3CN(CN(C3)C1)C2,inactive,
COP(=S)(OC)Oc1ccc(Sc2ccc(OP(=S)(OC)OC)cc2)cc1,,17.9 µM (active)
CCN(CC)C(=O)Cl,inactive,
